From PubChem BioAssay (Tox21) come the findings set out here.

The nature of assay [1]: qHTS RealTime-Glo MT Cell Viability Assay in HepG2 cells - 40 hour (AID 1224870). Also: nearly all actives have a fitted effect of over 50% in size. The essentials:
(§1)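 Real-time viability: cells seeded at 600 per well together with NanoLuc and cell-permeant prosubstrate, compounds added after 5 h incubation. Luminescence tracked at 0, 8, 16, 24, 32 and 40 h of exposure.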

Assay [2] is described as follows: qHTS RealTime-Glo MT Cell Viability Assay in HEK293 cells - 16 hour (AID 1224872). Also: nearly all actives have a fitted effect of over 50% in size. Also: potency is read from the fitted curve at half-maximal effect. The essentials:
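Assay medium contained NanoLuc luciferase plus cell-permeant prosubstrate, added with HEK293 cells at 600 cells/well. After 5 h at 37 C/5% CO2 compounds were added; plates stayed at 37 C for 40 h with serial luminescence reads.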

Assay [3] in a line: qHTS RealTime-Glo MT Cell Viability Assay in HepG2 cells - 8 hour (AID 1224873). Also: nearly all actives have a fitted effect of over 55% in size. In outline:
as §1
(In general: qHTS replaces the single test concentration by a dilution series.)

Assay [4] is described as follows: qHTS RealTime-Glo MT Cell Viability Assay in HEK293 cells - 40 hour (AID 1224874). Also: nearly all actives have a fitted effect of over 50% in size. Also: potency is read from the fitted curve at half-maximal effect. The conditions noted are these: RealTime-Glo luminescence; max response: active compounds read low. The essentials:
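Kinetic, non-lysing viability readout. Seed HEK293 (600/well) with reagent, incubate 5 h at 37 C/5% CO2, pin 23 nL compound in DMSO, incubate at 37 C, read luminescence at 0, 8, 16, 24, 32, 40 h.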

The nature of assay [5]: A CellTox Green Cytotoxicity Assay to monitor cytotoxicity in HEK293 cells - 24 hour (AID 1224875). Also: series mostly up to about 77 µM; nearly all actives have a fitted effect of over 45% in size. The essentials:
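Real-time, in one plate: 600 HEK293 cells/well with dead-cell DNA dye, pinned compound after 5 h, 37 C incubation over 40 h; viable cells give no appreciable fluorescence.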

Assay [6] is described as follows: A CellTox Green Cytotoxicity Assay to monitor cytotoxicity in HepG2 cells - 16 hour (AID 1224876). Also: nearly all actives have a fitted effect of over 45% in size. The essentials:
(§2)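 Cytotoxicity was tracked as dead-cell DNA fluorescence in HepG2 cells treated with test compounds at 37 C; each time-point value comes from one kinetic series spanning 0, 8, 16, 24, 32 and 40 h.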

Assay [7] can be described thus: qHTS RealTime-Glo MT Cell Viability Assay in HepG2 cells - 32 hour (AID 1224877). Also: nearly all actives have a fitted effect of over 55% in size. The essentials: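 qHTS, HepG2, 600 cells/well, RealTime-Glo (NanoLuc + prosubstrate) added with cells; 5 h preincubation; DMSO compound addition; 37 C; luminescence at 0/8/16/24/32/40 h.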
Assay [8] in a line: A CellTox Green Cytotoxicity Assay to monitor cytotoxicity in HepG2 cells - 24 hour (AID 1224878). Also: nearly all actives have a fitted effect of over 45% in size. In outline: as §2
A short description of assay [9]: A CellTox Green Cytotoxicity Assay to monitor cytotoxicity in HepG2 cells - 40 hour (AID 1224879). Also: nearly all actives have a fitted effect of over 40% in size. In outline:
as §2

Where “and” joins values, the source holds several entries; their conditions need not be identical. Identical values can stand only once. Results filed as inconclusive are left out. Values without a mark were called inactive. Calls of active or inactive are those of the source. Calls follow the shape of the dose curve; as a rule, active = well fitted curve in the direction sought with a large enough effect in the repeat runs; inconclusive = weak or mixed curves; inactive = no such curve, though single readings can be large; an effect the other way counts as inactive or inconclusive.
% is scaled to controls: 0 for no effect and ±100 for the full control effect.

Turning to `O=C1CCCCC1`, the Potency entry in assay [1], in [2], in assay [3], in [5], in assay [6] and in assay [7] was “inactive” each time. Moreover, the Potency entry in assay [8] and in assay [9] was “inactive” throughout. For the same compound, the max response in [4] is 4.63% and 22.1%.
With `C=C1C2CCC(C2)C1(C)C` (stereo not given), the Potency result in assay [1], in [2], in assay [3], in [5], in [6] and in [7] was “inactive” each time. Moreover, the Potency result in assay [8] is “inactive”. Besides, the max response in assay [4] is -3.35% and 5.02%.
With `C/C=C(C)/C=C/C=C(C)C`, the Potency entry in assay [1], in [2], in assay [5], in [6], in [7] and in assay [8] was “inactive” each time. Also, the Potency entry in assay [9] is “inactive”. The max response in assay [4] was -28.6% and 16.8%.
On to `CN(CCOc1ccc(CC2SC(=O)NC2=O)cc1)c1ccccn1` (stereo not given), for which the Potency result in assay [1], in assay [2], in assay [5], in assay [6], in assay [7] and in [8] was “inactive” in each case. The Potency result in assay [9] is “inactive”. Besides, the max response in assay [4] was -1.82%.
With `CCc1ccccc1O`, the Potency entry in [1], in assay [2], in assay [5], in [6], in assay [7] and in assay [8] was “inactive” throughout. In addition, the Potency result in assay [9] is “inactive”. Further, in [4], the max response is -2.02%.
As to `CCCCCCCCCC(=O)O`, the Potency entry in assay [1], in assay [2], in [3], in assay [5], in assay [6] and in assay [7] was “inactive” in each case. In addition, the Potency entry in assay [8] and in assay [9] was “inactive” throughout. Moreover, the max response in assay [4] is 7.81% and 12.5%.
Turning to `OC1CCCC1`, the Potency result in assay [1], in assay [2], in [3], in assay [5], in assay [6] and in assay [7] was “inactive” throughout. The Potency result in assay [8] and in assay [9] was “inactive” throughout. In assay [4], the max response was 8.58% and -2.67%.
For `C=C(C)C(=O)OCCCCCC`, the Potency result in [1], in assay [2], in assay [3], in assay [5], in assay [6] and in [7] was “inactive” in each case. For the same compound, the Potency result in assay [8] and in [9] was “inactive” throughout. For the same compound, the max response in assay [4] is 7.72% and -0.816%.
Regarding `NC(=O)/N=N/C(N)=O`, the Potency result in assay [1], in assay [2], in assay [3], in assay [5], in [6] and in assay [7] was “inactive” each time. For the same compound, the Potency result in [8] is “inactive”. In assay [4], the max response is 1.69% and 1.16%.
Consider `Oc1c(Cl)cc(Cl)c(Cl)c1Cl`, for which the Potency result in [1], in assay [3], in [5], in [6], in [7] and in assay [8] was “inactive” in each case. Besides, the Potency entry in assay [9] is “inactive”.
For `CCOC(=O)C1OC1c1ccccc1` (stereo not given), the Potency result in assay [1], in [5], in assay [6], in [7] and in assay [8] was “inactive” throughout.
Turning to `CCCCC(CC)COC(=O)/C=C\C(=O)OCC(CC)CCCC` (stereo not given), the Potency result in assay [1], in assay [2], in assay [5], in assay [6], in assay [7] and in assay [8] was “inactive” throughout. Further, the Potency result in [9] is “inactive”. The max response in assay [4] is 1.02% and -3.16%.
In the case of `Nc1c(S(=O)(=O)O)cc(Br)c2c1C(=O)c1ccccc1C2=O`, the Potency result in assay [1], in assay [2], in assay [5], in assay [6], in [7] and in assay [8] was “inactive” in each case. Besides, the max response in assay [4] was 0.275% and -15.6%.
As for `C[C@@H]1O[C@@H](OC[C@H]2O[C@@H](Oc3c(-c4ccc(O)c(O)c4)oc4cc(O)cc(O)c4c3=O)[C@H](O)[C@@H](O)[C@@H]2O)[C@H](O)[C@H](O)[C@H]1O`, the Potency entry in [1], in assay [2], in assay [5], in [6], in assay [7] and in assay [8] was “inactive” each time. The max response in assay [4] was -1.83% and 0.783%.
`O=C(c1cc(O)c(O)c(O)c1)c1ccc(O)c(O)c1O`: the Potency entry in [1], in assay [2], in assay [3], in assay [5], in [6] and in assay [7] was “inactive” in each case. Besides, the Potency entry in [8] and in [9] was “inactive” each time. Moreover, in assay [4], the max response was -21.1% and -21.4% and -9.65%.
For the compound `CN(C)c1ccc(C(=N)c2ccc(N(C)C)cc2)cc1`, the Potency in assay [2] is 5.43 µM (active); in assay [4], 2.42 µM (active) and 2.97 µM (active). Also, the Potency entry in assay [5], in assay [6] and in assay [8] was “inactive” each time.
On to `O=[N+]([O-])c1cccc(Cl)c1`, for which the Potency entry in assay [1], in [2], in assay [3], in assay [5], in [6] and in assay [7] was “inactive” in each case. Also, the Potency entry in assay [8] and in assay [9] was “inactive” throughout. For the same compound, in assay [4], the max response is 7.7%.
As to `Clc1cc(Cl)c(Cl)cc1Cl`, the Potency result in [1], in assay [2], in assay [3], in [5], in [6] and in assay [7] was “inactive” in each case. Besides, the Potency entry in [8] and in [9] was “inactive” throughout. Moreover, the max response in assay [4] is 4.68% and 15.5%.
`Cc1ccc(N)c(S(=O)(=O)O)c1`: the Potency result in assay [1], in assay [2], in [3], in assay [5], in assay [6] and in assay [7] was “inactive” throughout. Further, the Potency entry in assay [8] was “inactive”. In addition, in assay [4], the max response was -4.11% and 2.65%.
